Screening data as filed in PubChem BioAssay.
An excerpt weighted towards active compounds, which were near 10% of everything screened.
SARS PLP yeast: blocks SARS-CoV papain-like protease in a yeast assay; S. cerevisiae expressing SARS-CoV PLpro, growth rescue; Potency, µM (titrated, usually from 32.9 µM), for the others: at the top dose activity, positive = growth rescue, most hits filed as activators; hit rate 0.19% among 330,000; calls by dose curve; note: 0% is about no effect; nearly all actives have a fitted effect of over 55% in size
NS1 function inh: influenza NS1 inhibition; Potency, µM (series often up to 46.1 µM), for the others: top-dose activity, positive = more growth; hit rate 0.4% among 270,000; AID 2326; calls by dose curve; note: actives are rising curves; nearly all actives have a fitted effect of over 50% in size
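S. cerevisiae expressing influenza A NS1, grown in glucose, washed, then diluted 1:100 into pH 6.0 -URA galactose medium with 23 nl compound. Growth recovery read as OD600; NS1-free strain serves as control.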
Pf growth 96h: P. falciparum growth inhibition at 96 hours; Potency, µM (doses to about 28.7 µM), without a hit: top-dose activity change, negative = inhibition, most hits filed as inhibitors; P. falciparum luciferase reporter growth, 96 h; AID 504834; hit rate 6.9% among 320,000; note: % is set by controls: 0 for no effect and ±100 for the full control effect
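Parasite growth measured via integrated firefly luciferase reporter in P. falciparum. Infected erythrocytes at 2% hematocrit, 0.05% parasitemia final were treated 96 hours at 37 C under 5% CO2, and luminescence was read.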
Pf growth 48h: P. falciparum growth inhibition at 48 hours (one generation); hit rate 5.9% among 310,000; Potency, µM (highest dose often 28.7 µM), for inactives: top-dose activity change, negative = inhibition, usual class: inhibitors; P. falciparum luciferase growth in erythrocytes, 48 h; note: % is set by controls: 0 for no effect and ±100 for the full control effect
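First compound was added to culture medium, then infected red cells at 0.1% parasitemia and 2% hematocrit (final). After incubation at 37 C under 5% CO2, luciferase detection reagent was dispensed and light output recorded.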
* = called active by the depositor; i = inactive; ? = inconclusive; · = no result given; [ ] = dose if it differs, or a comment. Unless noted, calls come from the whole dose curve; as a rule, active = well fitted inhibition curve with a large enough effect; inconclusive = small, poorly fitted or top-dose-only effect, or another doubt; inactive = no such curve, though single readings can be large or run the other way. Potency is the fitted concentration of half-maximal effect.

SMILES	SARS PLP yeast	NS1 function inh	Pf growth 96h	Pf growth 48h
CCc1ccc(N(C(=O)c2ccco2)C(C(=O)NC2CCCC2)c2ccncc2)cc1 (stereo not drawn)	-3.2%	-6.8%	?	-13.2%
O=C(NCc1ccc2c(c1)CCO2)Nc1cccc(C(F)(F)F)c1	0.2%	3.2%	?	-13.7%
C[n+]1ccccc1/C=N\O	·	·	?	-17.1%[12.8 µM]
COc1cc(NC(=O)c2c(F)cccc2F)nc(OC)n1	1.6%	3.6%	?	94.2%
O=C(Nc1ccccc1C(=O)NCc1ccco1)c1ccccc1	-18.9%	-81.8%	11.8%	-1.0%
CC1CCCN(C(=O)c2ccc(Br)c(S(=O)(=O)N3CCOCC3)c2)C1 (stereo not drawn)	1.5%	·	?	-10.9%
Brc1ccc(OCCCCN2CCCCC2)cc1	1.7%	?	5.22µM*	-27.2%
COc1ccccc1C(=O)ON=C1c2ccccc2-c2ccccc21	-8.0%	-18.3%	1.65µM*	3.5%
O=c1oc2ccc(Cl)cc2nc1/C=C(\O)c1ccco1	-5.5%	-52.7%	14.7µM*	?
Cc1noc(C)c1-c1csc(N2CCC(C(N)=O)CC2)n1	-2.4%	·	-3.3%	13.0%
FC(F)(F)c1ccc(Oc2ccc(Cl)cc2Br)nc1	0.9%	·	24.7%	6.9%[5.75 µM]
Cc1ccc2oc(-c3cccc(NC(=O)/C=C/c4cccc([N+](=O)[O-])c4)c3C)nc2c1	0.0%	1.7%	2.33µM*	?
CCOC(=O)C1=C(c2ccccc2)NC(SCC(=O)NC2CCCCC2)=C(C#N)C1c1ccco1 (stereo not drawn)	0.0%	13.6%	16.0%	11.7µM*
Cn1c(O)c(C=NC2CC3CCC2(C)C3(C)C)c(=O)[nH]c1=O (stereo not drawn)	0.4%	-0.6%	?	?
COc1ccc(Oc2nnc(-c3ccc(C)cc3)c3ccccc23)cc1	-3.3%	2.3%	13.0%	4.1%
CC1CCN(CCCCOc2cccc(Br)c2)CC1	-11.4%	-10.9%	2.62µM*	?
NC(=O)C1CCN(c2oc(-c3ccc(F)cc3)nc2S(=O)(=O)c2ccccc2)CC1	-26.1%	·	?	10.4µM*
COc1cccc(C(=O)Nc2cc(C(=O)NCc3ccc(C)cc3)ccc2N2CCC3(CC2)CC(c2ccccc2)=NO3)c1	-3.7%	24.8%	1.31µM*	?
CCN(Cc1ccccc1)C(=O)COC(=O)c1cc(S(=O)(=O)Nc2ccccc2OC)ccc1O	2.2%	·	·	·
COc1cc(OC)cc(C(=O)N2CCCC(Nc3ccc(F)cc3)C2)c1 (stereo not drawn)	2.6%	-4.7%	0.0%	-2.9%
CC1=C/C(=N\OS(=O)(=O)c2ccccc2)C(C(C)C)=CC1=O	-91.5%	-60.7%	10.9%	?
Cc1cc(=O)oc2cc(OCC(=O)Nc3ccccc3C(N)=O)c(Cl)cc12	0.8%	2.4%	8.1%	29.9%
COc1cc2c(cc1OC)-c1c(OC)c(OC)cc3c1[C@H](C2)[N+](C)(C)CC3	20.9%	9.3%	0.37µM*	?
CCCC(CCC)C(=O)Nc1ccc2c(c1)N(C(=O)CN1CCN(C)CC1)c1ccccc1CC2	-0.3%	-1.9%	-6.0%	5.22µM*
CC(C)NC(=O)c1ccc(-c2ccc(Cl)c(C(F)(F)F)c2)o1	-9.0%	6.0%	3.29µM*	·
SMILES	SARS PLP yeast	NS1 function inh	Pf growth 96h	Pf growth 48h
O=C1C2C3C=CC(C3)C2C(=O)N1CCN1CCN(S(=O)(=O)/C=C/c2ccccc2)CC1 (stereo not drawn)	-0.3%	0.5%	5.86µM*	-3.5%
CC(Oc1ccc2c3c(c(=O)oc2c1)CCCC3)C(=O)NC1CC(C)(C)NC(C)(C)C1 (stereo not drawn)	-1.8%	-3.0%	9.28µM*	14.7µM*
N#Cc1cccc(NS(=O)(=O)c2ccccc2Cl)c1	-11.0%	·	?	-7.2%
CCCN1CCN(C(=O)c2nn(-c3ccc(OC)cc3)c(=O)c3c2c2ccccc2n3C)CC1	-3.9%	·	?	13.4%
N#Cc1ccc(CN2CCN(C(=O)c3ccc(S(=O)(=O)NCc4ccco4)cc3)CC2)cc1	2.3%	·	3.7µM*	?
CCOC(=O)c1[nH]c(C)c(C(=O)OCCOc2cccc(C)c2)c1C	22.7%	-5.0%	2.62µM*	7.38µM*
COc1ccc(CNC(=O)C2CCC(CNS(=O)(=O)c3ccccc3)CC2)cc1 (stereo not drawn)	1.3%	-6.3%	0.0%	3.7µM*
Cc1nc(SCC(=O)NC(C)(C#N)C2CC2)c2c(-c3cccs3)csc2n1 (stereo not drawn)	-21.3%	3.2%	?	-16.3%
CC(=O)Nc1ccc(C2CC(c3ccc(Cl)cc3)=NN2c2ccccc2)cc1 (stereo not drawn)	-6.6%	1.0%	4.65µM*	·
S=c1[nH]c2ncccc2o1	-4.3%	-0.6%	2.08µM*	-7.3%
CC1(C)Cc2c(C#N)c(NCCCO)nc(-c3ccccc3)c2CO1	-28.4%	-35.8%	?	·
COc1ccc(NC(=O)c2cccnc2NCCc2ccccc2)cc1	9.6%	-5.9%	1.47µM*	?
O=C(Cn1ccc2ccccc2c1=O)NCCC(=O)Nc1cccc(Cl)c1	7.9%	2.6%	-26.1%	17.6%
Cn1c(N2C(=O)CC(Cc3ccccc3)C2=O)nc2ccccc21 (stereo not drawn)	3.9%	-8.7%	1.65µM*	11.5%
CCN(CC)S(=O)(=O)c1ccc2oc(Nc3ccc(OC)cc3)nc2c1	-2.5%	24.2%	?	?
O=C(NNC(=O)c1ccc(Oc2ccc(C3SCCS3)cc2)o1)c1ccc(Cl)cc1	2.0%	1.2%	3.5%	3.7%
COc1cc2c3nnc(-c4ccccc4)c-3cn(Cc3ccc(F)cc3)c2cc1OC	-0.9%	0.6%	?	-36.8%[1.15 µM]
CCc1ccc2oc(=O)cc(CN(C)Cc3ccccc3)c2c1	-4.8%	-63.0%	·	8.28µM*
COc1ccc(C(=O)NCC(=O)OCC(=O)c2c(C)[nH]c3ccccc23)cc1OC	2.8%	·	·	·
O=C(CN1CCN(Cc2ccc3c(c2)OCO3)CC1)Nc1ccc2[nH]c(=O)[nH]c2c1	23.8%	·	·	·
Cc1ccc(NC(=O)C2CCN(S(=O)(=O)c3ccc(N4CCCC4=O)cc3)CC2)cc1Cl	13.1%	-22.3%	5.86µM*	?
CCCN(CCC)S(=O)(=O)c1ccc(C)cc1	7.4%	6.7%	79.6%	6.2%
NS(=O)(=O)Oc1ccccc1	1.4%	0.8%	38.2%	72.3%
COc1cccc(CC(NC(C)=O)C(=O)NC2CCN(C(=O)c3ccncc3)CC2)c1OC (stereo not drawn)	5.1%	8.2%	1.0%	7.5%
CC(C)c1ccc(N(CC(=O)O)S(=O)(=O)c2cccnc2)cc1	-1.1%	-11.6%	-3.3%	·
COc1cc2[nH]c(=S)n(NC(=O)CC(C)C)c(=O)c2cc1OC	0.7%	3.7%	10.4µM*	1.4%
CCN(CC)C(=O)CSc1nnc2nnc3cc(OC)ccc3n12	-3.0%	7.7%	-29.5%	-23.3%
Cc1ccc(NC(=O)CNc2cccc(C)c2C)c(C)c1	-8.8%	-2.4%	?	-29.1%
Cc1cc(C)n(C(=O)CNC(=O)C2COc3ccccc3O2)n1 (stereo not drawn)	20.2%	-3.0%	-11.7%	9.4%
CCCCNC(=S)NNC(=O)c1ccco1	12.3%	5.5%	-17.7%	-19.1%
